HCMV antiviral: inhibitors of human cytomegalovirus. HFF cells, HCMV-luciferase reporter, 72 h; stronger effect = lower value. activity change, negative = inhibition, % at 57.5 µM. hit rate 4.5% among 410,000; in the data active = activity change below about -60%; inconclusive = no clear call, values can overlap the other calls; inactive = above about -39%
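After 16 h attachment at 37C, HFF cells received test compound and HCMV-luciferase (1 PFU/cell); reporter luminescence read 72 h later, data normalized against buffer-only and known inhibitor Salinomycin.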
Pf growth 96h: P. falciparum growth inhibition at 96 hour, primary screen for plastid delayed-death inhibitors; P. falciparum luciferase reporter growth, 96 h; Potency, µM (highest dose often 28.7 µM), for the others: at the highest dose activity change, negative = inhibition, hits mostly inhibitors; hit rate 6.9% among 320,000; note: potency is the fitted concentration of half-maximal effect
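P. falciparum expressing integrated firefly luciferase grown in erythrocytes (2% hematocrit, 0.05% parasitemia final) with compounds for 96 hours at 37 C, 5% CO2. Growth inhibition read as loss of luminescence after adding luciferase detection reagent.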
Pf growth 48h: inhibits P. falciparum growth in the first generation, 48 h. P. falciparum luciferase growth in erythrocytes, 48 h. Potency, µM (top dose mostly 28.7 µM), for inactives: at the highest dose activity change, negative = inhibition, usual class: inhibitors. hit rate 5.9% among 310,000; note: potency is the fitted concentration of half-maximal effect
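Read-out is firefly luciferase luminescence from an integrated reporter in P. falciparum, so falling signal marks reduced parasite growth. Infected erythrocytes were at 2% hematocrit and 0.1% parasitemia (final) in Albumax-supplemented RPMI 1640.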
FBPA Giardia inh: Giardia lamblia aldolase inhibition | A8B2U2 | AID 2451 | Potency, µM (titrated, usually from 59.6 µM), inactives show at the highest dose activity, negative = inhibition, usual class: inhibitors | purified Giardia FBPA | hit rate 0.71% among 290,000; note: potency is the fitted concentration of half-maximal effect; nearly all actives have a fitted effect of over 55% in size
Target sequence (A8B2U2 whole entry, looked up): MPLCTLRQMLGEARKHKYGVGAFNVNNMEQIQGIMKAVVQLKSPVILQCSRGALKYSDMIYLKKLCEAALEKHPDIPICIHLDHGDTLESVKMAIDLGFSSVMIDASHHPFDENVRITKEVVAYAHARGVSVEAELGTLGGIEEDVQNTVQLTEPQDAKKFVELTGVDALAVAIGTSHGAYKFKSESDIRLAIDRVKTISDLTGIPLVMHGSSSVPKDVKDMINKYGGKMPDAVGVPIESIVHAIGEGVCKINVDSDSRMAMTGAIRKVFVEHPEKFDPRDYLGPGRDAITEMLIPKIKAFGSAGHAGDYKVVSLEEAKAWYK
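Giardia FBPA (40 nM reagent) was preincubated 10 min at RT with compound (up to 57.5 uM final), then substrate plus GAPDH/TPI/NAD/arsenate coupling system with diaphorase/resazurin was added; resorufin fluorescence (525/598 nm) was read after 20 min.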
Sm TGR inh: S. mansoni TGR enzyme inhibition | purified TGR, DTNB reduction, TNB absorbance 405 nm | Potency, µM (top dose mostly 114 µM), for inactives: at the top dose activity change, negative = inhibition, usual class: inhibitors | AID 485364 | hit rate 3% among 360,000; note: potency is the fitted concentration of half-maximal effect; nearly all actives have a fitted effect of over 60% in size
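First, TGR (20 nM dispensed) and NADPH were mixed with compound. Second, a 15 min room-temperature incubation followed. Third, further NADPH and then DTNB were added to start the reaction. Finally, TNB absorbance was monitored kinetically.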
An asterisk follows results filed as active; ? = inconclusive; . = no result shown; ! = not active in a repeat; [ ] = remark or other dose. An excerpt weighted towards active compounds, which were near 14% of everything screened. Unless noted, calls come from the whole dose curve; as a rule, active = well fitted curve in the direction sought with a large enough effect; inconclusive = small, poorly fitted or top-dose-only effect, or another doubt; inactive = no such curve, though single readings can be large; an effect the other way counts as inactive or inconclusive. % is set by controls: 0 for no effect and ±100 for the full control effect.

SMILES | HCMV antiviral | Pf growth 96h | Pf growth 48h | FBPA Giardia inh | Sm TGR inh
COC(=O)[C@@]12C[C@@H](CC(=O)N3CCCC3)C(=O)N(Cc3ccccc3)C1=CCC(C)(C)C2 | -25 | . | . | . | .
Cc1ccc(CN(C)C(=O)CSc2nnc3n2CCCCC3)c(C)c1 | ? | 7.4µM* | ? | . | -14%
Cc1cccn2c(=O)c3cc(C(=O)NCCN4CCOCC4)c(=N)n(CCc4ccccc4)c3nc12 | -85* | -8% | 0.47µM* | 11% | -1%
O=C1C=C2C=C[C@H]3C[C@]2(O1)[C@@H]1CCCCN13 | ? | ? | ? | -3% | -15%
Cc1nc2ccccc2n1CCc1nc2c3ccccc3nc(SCC(=O)NCc3ccco3)n2n1 | -62* | -28% | ? | -7% | ?
O=C(NNC(=O)C1CCCCC1)c1ccc(Br)cc1 | -23 | -3% | 61% | 0% | .
COC(=O)c1nnc(C(=O)N(C)Cc2ccccc2)c2[nH]c3ccccc3c12 | . | . | . | -3% | .
COc1ccc(NC(=O)C2CCCN2S(=O)(=O)c2cccc3nsnc23)c(OC)c1 (centres undefined) | . | 10µM* | ? | . | -4%
CCOC(=O)c1cccc(NC(=O)C(C)n2c(C)c3cnn(-c4ccccc4)c(=O)c3c2C)c1 (centres undefined) | -29 | . | . | . | -13%
O=C(COC(=O)COc1ccc(Cl)cc1Br)NC1CCCC1 | -5 | . | . | . | .
N#Cc1nc(-c2cccc3ccccc23)oc1NCC#CCOC(=O)c1cccs1 | . | 11% | 1% | . | -33%
CCc1ccc(-c2cc(C)no2)cc1S(=O)(=O)N1CCN(c2cc(C)ccc2C)CC1 | 0 | 11% | 13µM* | -2% | -10%
C=CCn1c(COc2ccccc2OC)nc2ccccc21 | -2 | ? | ? | 2% | 7%
COc1ccc(S(=O)(=O)N(CCc2ccccc2)CC(=O)Nc2ccc(C)c(C)c2)cc1OC | -16 | . | . | . | 3%
COc1cc(/C=C/C(=O)OC2CC3CCC2(C)C3(C)C)ccc1O (centres undefined) | -103* | 3% | ? | -11% | -23%
COc1cc(-c2[nH]ncc2CN2CCSCC2)cc(OC)c1OC | 163 | ? | ? | -10% | 3%
Cc1ccc(N2CCN(S(=O)(=O)N3CCCCCC3)CC2)cc1Cl | -8 | -6% | . | 6% | -17%
COc1ccccc1N1CCN(Cc2cc(=O)c(OCC(=O)Nc3ccccc3)co2)CC1 | -26 | -6% | 9.3µM* | . | -7%
O=C(CCCCn1c(=O)[nH]c2ccsc2c1=O)N1CCN(c2cccc(Cl)c2)CC1 | -69* | . | . | . | -1%
CCC(=O)Nc1ccc(SC#N)cc1C | 7 | -21% | . | 0% | 10%
Cc1cccc(NC(=O)C(C)Sc2nc3ccccc3c(=O)n2CCCN2CCOCC2)c1 (centres undefined) | ? | 8.3µM* | 13µM* | . | -4%
CCCNc1nc2c(c(=O)n(C)c(=O)n2C)n1CCCc1ccccc1 | -8 | 1.5µM* | ? | 4% | 0%
C[C@]12C(=O)N(c3cccc(F)c3)C(=O)N1[C@@H]1c3ccccc3OC[C@@H]1[C@H]2c1ccccc1 | -86* | 8.3µM* | ? | -4% | -1%
CCCc1c(C(=O)N/N=C/C=C/c2ccccc2)nnn1-c1nonc1N | -8 | . | . | . | .
CN(C)CCCN(C(=O)CCc1ccccc1)c1nc2ccc(F)cc2s1 | -12 | ? | ? | -7% | -7%
SMILES | HCMV antiviral | Pf growth 96h | Pf growth 48h | FBPA Giardia inh | Sm TGR inh
Cc1ccccc1OCC(=O)Nc1ccccc1C(=O)OCc1cc(=O)n2nc(C3CC3)sc2n1 | 31 | . | . | . | 5%
COc1ccc(Nc2nccc3[nH]c(-c4cccc(OC(F)(F)F)c4)nc23)cc1OC | -9 | . | . | . | .
CC(C)NC(=O)N(C)C[C@@H]1Oc2c(NC(=O)C3CCOCC3)cccc2C(=O)N([C@@H](C)CO)C[C@H]1C | 13 | . | . | . | .
O=[N+]([O-])c1ccc(-c2ccccc2)c([As](=O)(O)O)c1 | -91* | 2.1µM* | 12µM* | 1% | 2µM*
CCCCCCCNC(=O)C1(CC2CC(c3ccc(Cl)cc3)=NO2)CCN(C(=O)C2CCCC2)CC1 (centres undefined) | 27 | 9.3µM* | -29% | 6% | 9%
Cc1ccc(NC(=O)c2c(C)oc3ccc(O)c(CN4CCCCCC4)c23)c(C)c1 | -65* | . | . | . | -3%
O=C(O)c1cccc(S(=O)(=O)N2CCCC2)c1 | -5 | -3% | -1% | 6% | ?
CN(c1ccccc1)S(=O)(=O)c1cccc(NC(=O)c2cc(=O)c3ccccc3o2)c1 | -66* | 10µM* | ? | -13% | -1%
Cc1cccc(CNc2nc(-c3ccc4c(c3)OCO4)nc3ccccc23)c1 | . | . | . | -4% | .
C[C@H](N)CCCC(C)(C)O | . | . | . | -1%[21.7 µM] | .
O=C(c1ccc2nccnc2c1)N1CCN(c2ccccc2)CC1 | -29 | -4% | 18% | . | 0%
COc1ccc(-n2c(C)cc(C(=O)COC(=O)c3cc(NC(=O)c4cccs4)c(OC)c(OC)c3)c2C)cc1 | ? | ? | 1.9µM* | 10% | -18%
C=CCn1c(SCC(=O)Nc2ccc(F)cc2F)nc2c([nH]c3ccccc32)c1=O | -2 | 9% | 3% | . | -19%
C=CCN1C(=O)NC(=O)/C(=C/c2c(CCN(C)C(=O)c3ccccc3)cc3c(c2OC)OCO3)C1=O | -3 | -15% | ? | -6% | -18%
CC1C(=O)N2CCCc3cc(NC(=O)C(=O)NCCCc4ccccc4)cc1c32 (centres undefined) | 5 | ? | 12µM* | . | -1%
O=C(O)CCC(=O)N1CCc2cc(S(=O)(=O)Nc3ccc4c(c3)OCCO4)ccc21 | -8 | 13µM* | . | 6% | -3%
Cc1ccc(-n2c(SCC(=O)N/N=C/c3c(C)nn(-c4ccccc4)c3C)nc3ccccc3c2=O)cc1 | -63* | ? | -8% | 3% | -4%
Cc1cc(C)n(CC(=O)NC2CCCc3c2cnn3-c2ccc(C)c(C)c2)n1 (centres undefined) | -11 | ? | 48% | 6% | -14%
Cc1ccc(-c2onc(C)c2C)cc1S(=O)(=O)N1c2ccccc2CC1C (centres undefined) | -39 | . | . | . | 4%
O=S(=O)(NCc1cccnc1)c1ccc(Br)c2ccccc12 | -63* | 0% | 7% | 3% | -5%
O=C1c2ccccc2C(=O)c2c1cccc2-n1nnc2ccccc21 | -15 | -26% | ? | -3% | -5%
CCCCc1ccc(/C(C)=N/Nc2cc(N3CCOCC3)nc(C)n2)cc1 | -25 | 1% | ? | -7% | 13%
CC(c1nc2ccccc2[nH]1)N(C(=O)Cc1csc2ccccc12)c1cccnc1 (centres undefined) | 10 | . | . | . | .
COc1cccc(OC)c1C(=O)NC(=O)Nc1c(F)c(F)c(F)c(F)c1F | -25 | 2.1µM* | 7.4µM* | 7% | 6%
CCc1ccc(-c2cc(C)no2)cc1S(=O)(=O)N1CCOc2ccc(C)cc21 | ? | ? | 2.9µM* | . | -7%

Bioassay records (PubChem BioAssay)
